Among the data in PubChem BioAssay AID1851 (National Center for Advancing Translational Sciences (NCATS), 2009) are AC50 and activity, negative = inhibition values, retold here.

“And” between values parts separate entries of the source, which are not always exact repeats. Equal values may be shown once. About 5,800 (36%) of roughly 16,000 compounds were called active. About 23% were inconclusive and are not listed. The list shows a part of the results. Values without a mark were called inactive. The call rests on the fitted dose curve; in most records, active means well fitted curve in the direction sought with a large enough effect; inconclusive means small, poorly fitted or top-dose-only effect, or effect the other way; inactive means no such curve, though single readings can be large or run the other way.

For orientation: AC50 means the concentration giving half of the maximal activity seen.
On the % scale 0 is the no-effect control and ±100 the full control effect.

Sequence of Cytochrome P450 2C19 (Homo sapiens) (P33261 whole entry, looked up): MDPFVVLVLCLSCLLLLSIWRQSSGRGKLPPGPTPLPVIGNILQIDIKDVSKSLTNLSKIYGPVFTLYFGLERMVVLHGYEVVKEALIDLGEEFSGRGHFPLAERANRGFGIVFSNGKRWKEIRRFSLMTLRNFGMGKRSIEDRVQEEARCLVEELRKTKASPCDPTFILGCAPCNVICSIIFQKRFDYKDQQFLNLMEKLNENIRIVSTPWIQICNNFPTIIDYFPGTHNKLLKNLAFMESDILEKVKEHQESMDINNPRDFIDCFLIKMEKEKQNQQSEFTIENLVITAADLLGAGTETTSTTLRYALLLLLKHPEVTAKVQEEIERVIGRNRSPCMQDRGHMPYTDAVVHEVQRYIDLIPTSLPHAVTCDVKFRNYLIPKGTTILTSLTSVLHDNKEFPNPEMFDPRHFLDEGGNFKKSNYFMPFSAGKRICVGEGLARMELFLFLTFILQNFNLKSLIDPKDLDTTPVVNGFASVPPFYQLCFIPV

This assay concerns the target Cytochrome P450 2C19 (Homo sapiens) (UniProt P33261). The assay is described as follows: Cytochrome panel assay with activity outcomes. The following applies: recombinant CYP, pro-luciferin dealkylation, luminescence, p450-cyp2c19; series mostly up to 57.1 µM.
For the compound `Cc1c(C(=O)NN2CCOCC2)nn(-c2ccc(Cl)cc2Cl)c1-c1ccc(I)cc1`, the AC50 was 7.94 µM (active).

For the compound `O=C1/C(=C/c2ccccc2)[C@@H](NC2CCCCC2)c2ccccc21`, the AC50 was 1.26 µM (active). Still for that read-out and setting: to `Clc1ccc(C(c2nnnn2C2CCCC2)N2CCN(Cc3ccncc3)CC2)cc1` (stereo unspecified) belongs 0.224 µM (active); to `N=C(C[C@@H](O)COc1ccccc1-c1ccccc1)N1CCCCC1`, 31.6 µM (active).

`CNc1nc(-c2ccoc2)nc2ccccc12`: the AC50 result is “inactive”. `Cc1ccc(-n2nc3c(c2NC(=O)c2cccs2)CSC3)cc1`: the AC50 is 7.94 µM (active). Regarding `Cc1cc([N+](=O)[O-])ccc1NCc1ccccc1`, the AC50 was 2 µM (active). `COc1ccc(CCNC(=O)COC(=O)c2cnc(C)cn2)cc1`: the AC50 entry is “inactive”. As to `CCNc1ncc2nc(CCc3ccccc3)c(=O)n(Cc3ccc(F)cc3)c2n1`, the AC50 result was “inactive”. Still for that read-out and setting: with `O=C(NCc1ccco1)Nc1cccs1` the figure was 11.2 µM (active); with `COc1ccc(NC(=O)N2CCC3(CC2)CCN(C(=O)c2cccn2C)CC3)cc1`, “inactive”.

`Cc1nnc(SCC(=O)NCC2CCCCC2)n(N)c1=O`: the AC50 entry is “inactive”.

For `CCn1c(SCC(=O)c2ccccc2)nnc1-c1cccs1`, the AC50 is 0.794 µM (active).

Turning to `NC(=S)N/N=C/c1ccccc1OCc1cccc(Cl)c1`, the AC50 was 2.24 µM (active). On the same count and under the same terms, to `CC(=O)N1CCC[C@@]2(CCN(Cc3ccccc3)C2)C1` belongs “inactive”.

Take `c1ccc2c(c1)ncn2-c1ccc(-c2ccnc(-c3ccncc3)n2)cc1`: the concentration at half-maximal activity (AC50) was 0.2 µM (active).

As to `C/C(=N\N1CCN(C2c3ccccc3-c3ccccc32)CC1)c1ccncc1`, the AC50 was 3.16 µM (active). With `COc1ccccc1CNC(=O)CSc1nc2nc(C)cc(C)n2n1`, the AC50 was 10 µM (active). On to `CCN(CC)CCNC(=O)c1ccc(Cl)c(S(=O)(=O)Nc2ccccc2OC)c1`, for which the AC50 entry was “inactive”. Consider `CCC(=O)c1ccc(OCc2ccc(C(=O)OC)cc2)c(OC)c1`, for which the AC50 was 3.16 µM (active). As to `CCOC(=O)/C(C#N)=C\N(C)C`, the AC50 entry is “inactive”. In the case of `O=C(CO)N/N=C/c1ccccc1F`, the AC50 result is “inactive”.

As to `CCCCCCCCN1C(=O)N(C)C(N(O)C(=O)NC)C1(C)C` (stereo unspecified), the AC50 was 7.08 µM (active). Take `CN(C)C(=O)c1ccc(-c2ccc3ncnc(N4CCC(C(=O)O)CC4)c3c2)cc1`: the AC50 result is “inactive”. For `CC(C)(N)C(=O)N[C@@H]1C(=O)N2[C@@H]1SC(C)(C)[C@H]2C(=O)O`, the activity, negative = inhibition was 2.03% [at 11.4 µM]. The same measure, in the same setting: with `C#CCOCCCC(=O)O` the figure was 22.8% [at 11.4 µM]. On to `CC(C)(C)NC[C@H](O)COc1cccc2c1CCCC2=O`, for which the AC50 result is “inactive”. On to `CCOC(=O)n1ccn(C)c1=S`, for which the AC50 entry was “inactive”. Same read-out and setting: to `O=C(Cc1ccccc1)NC(NCCc1ccccc1)C(Cl)(Cl)Cl` (stereo unspecified) belongs 0.794 µM (active). As for `CC=C(/C(=C/C)c1ccc(O)cc1)c1ccc(O)cc1`, the concentration at half-maximal activity (AC50) was 3.16 µM (active). Turning to `CC(=O)OC[C@@H]1O[C@H](C/C=N\O[C@@H](C)CN2CCCc3nc(C)c(C)cc32)C=C[C@@H]1OC(C)=O`, the activity, negative = inhibition is 12.3% [at 11.4 µM]. Consider `Cc1cccc(N2CCN(c3ccc(NC(=O)/C=C(/C(=O)O)c4ccccc4)cc3)CC2)c1`, for which the half-maximal activity concentration (AC50) was 4.47 µM (active). Turning to `N#Cc1ccc(CN2CCCC3(CCN(S(=O)(=O)c4ccccc4)CC3)C2)cc1`, the AC50 was 15.8 µM (active).

With `CNC(=O)[C@@H]1O[C@@H](n2cnc3c(NCc4ccc(N)cc4)ncnc32)[C@@H](O)[C@H]1O`, the AC50 result was “inactive”. Consider `Cc1nn(CCc2n[nH]c(=S)n2-c2ccc(F)c(Cl)c2)c(C)c1[N+](=O)[O-]`, for which the half-maximal activity concentration (AC50) was 14.1 µM (active). Turning to `O=C(Nc1ccccc1C(=O)O)c1ccc2ccccc2n1`, the AC50 entry was “inactive”. As for `COCCN(C(=O)Nc1ccc(OC)cc1OC)C1CCN(C(C)=O)CC1`, the AC50 result is “inactive”. `COCn1c2ccccc2c2nnc(C(C)=O)nc21`: the activity, negative = inhibition is 5.57% [at 11.4 µM] and -2.14% [at 11.4 µM]. Regarding `COCC(=O)N1CCC2(CCCN(C(=O)Nc3ccccc3)C2)CC1`, the AC50 entry was “inactive”. For the compound `CC(=O)OC[C@@H]1O[C@@H](O/N=C2/C[C@@H](O)[C@@H](O)[C@@H]3[C@H]4C(=O)N(c5ccc(F)cc5F)C(=O)[C@@H]4CC[C@H]23)[C@H](OC(C)=O)[C@H](OC(C)=O)[C@@H]1OC(C)=O`, the activity, negative = inhibition is -9.07% [at 11.4 µM]. As to `COc1ccc2c3c(ccc2c1)N[C@H](C(=O)O)CC3`, the activity, negative = inhibition is 3.64% [at 11.4 µM].

Consider `CCOC(=O)c1nnn(-c2nonc2N)c1-c1ccccc1`, for which the AC50 was 2.82 µM (active). The same measure, in the same setting: to `COC(=O)[C@@]1(Cc2ccc(OC)cc2)[C@@H]2C(=CC(=O)[C@H]2CC(=O)C(=O)N(C)C)CN1C(=O)c1ccccc1` belongs “inactive”; to `COc1ccc(N2CCN(c3nc(Nc4ccc(F)cc4)nc(OC)n3)CC2)cc1`, “inactive”.

Turning to `Cc1cc([N+](=O)[O-])nn1CC(=O)NNC(=S)Nc1ccc(F)cc1`, the AC50 entry was “inactive”. Consider `OC[C@@H]1O[C@H](n2cnc3c(/C=C(\O)c4ccccc4)ncnc32)[C@H](O)[C@@H]1O`, for which the activity, negative = inhibition was 34% [at 11.4 µM]. Regarding `Cc1cc(CNC(=O)[C@H]2C[C@@H]2[C@H](NP(=O)(c2ccccc2)c2ccccc2)c2ccccc2)nn1C`, the AC50 result was “inactive”. As to `O=C(NCC(c1cccs1)N1CCOCC1)c1ccco1` (stereo unspecified), the AC50 was 8.91 µM (active). Take `Fc1ccc(Cn2c(SCc3ccc(F)c(C(F)(F)F)c3)nnc2C(F)(F)F)cc1`: the concentration at half-maximal activity (AC50) was 2.82 µM (active). Turning to `Cc1c(NC(=S)/C=C2\N(C)c3ccccc3C2(C)C)c(=O)n(-c2ccccc2)n1C`, the AC50 is 14.1 µM (active). Same read-out and setting: with `COc1ccc(/C=C(\C#N)C(=O)NCC2CCCO2)cc1OC` (stereo unspecified) the entry was “inactive”. `CCOC(=O)c1c(-c2ccc(OC)cc2)csc1NC(=O)CCN1C(=O)c2ccccc2C1=O`: the AC50 is 5.62 µM (active). Consider `CCCC1(C(=O)OC)C=C2C(=C(C(C)C)C(=O)C2C)CN1` (stereo unspecified), for which the AC50 entry was “inactive”. Still for that read-out and setting: to `C#C[C@@]1(O)CC[C@@H]2[C@@H]3CCC4=CC(=O)CC[C@@H]4[C@H]3CC[C@]21C` belongs 5.01 µM (active). As to `CN(Cc1ccco1)c1ncnc2ccc(-c3cccc(C#N)c3)cc12`, the AC50 is 6.31 µM (active). With `O=C(/C=C/c1cccc(Cl)c1)Nc1ccncc1`, the AC50 is 0.0708 µM (active).

As to `Cc1cc2c(nc1C)CCCCN2C[C@H](O)CN1CCCc2nc(-c3ccc(Br)cc3)ccc21`, the activity, negative = inhibition is -10.8% [at 11.4 µM]. As for `CCCCC(=O)NC(=S)Nc1cccc(NC(=O)CC)c1`, the AC50 is 10 µM (active). In the case of `C[C@@H]1c2ccccc2CN1CC1=NCCN1`, the AC50 entry was “inactive”. As for `O=C(Nc1cccc(F)c1)N1CC[C@@]2(CCCNC2)C1`, the AC50 result was “inactive”.

In the case of `C/C(=C(/CCO)SSC[C@@H]1CCCO1)N(C=O)Cc1cnc(C)nc1N`, the AC50 result is “inactive”. With `COc1cccc(Nc2ncc3nc(C)c(=O)n(C4CC4)c3n2)c1`, the AC50 entry is “inactive”. As to `COc1cc(O)oc1C=Nc1ccc(C(F)(F)F)cc1`, the AC50 is 7.08 µM (active). In the case of `C[C@H](Nc1ncnc2sc3c(c12)CCC3)C(=O)O`, the AC50 result was “inactive”.

Turning to `COc1ccc(/C=C(\C#N)C(N)=O)c(OC)c1`, the activity, negative = inhibition was 6.18% [at 11.4 µM].

For `CCOC(=O)CCCc1c[nH]c2ccccc12`, the AC50 is 5.01 µM (active).

Regarding `CCCCCCCCCCCC1=C(O)C(=O)C=C(O)C1=O`, the AC50 result is “inactive”. The same measure, in the same setting: with `Cc1cc(Oc2ccc(-c3ccccc3)cc2)nc(N2CCOCC2)n1` the figure was 14.1 µM (active); with `COc1cc(/C=C(\C#N)C(=O)NCC2CCCO2)c([N+](=O)[O-])cc1OC` (stereo unspecified), 11.2 µM (active); with `Oc1cc2c(cc1O)[C@H](c1ccccc1)CNCC2`, “inactive”. In the case of `O=C(Nc1cccc(F)c1)N1CC2(CCN(C(=O)c3cc(C(F)(F)F)cc(C(F)(F)F)c3)CC2)C1`, the AC50 entry was “inactive”. With `Cc1cc(C)c(NC(=O)C2CCCN2C)c(C)c1` (stereo unspecified), the AC50 result is “inactive”. In the case of `Cc1ccc(-c2csc(N/N=C/c3ccco3)n2)cc1`, the concentration at half-maximal activity (AC50) is 7.94 µM (active). Consider `CC(C)(C)OC(=O)NCCc1nnc(SCC(=O)Nc2cccc(Cl)c2)o1`, for which the AC50 was 3.98 µM (active). Take `CCn1cc(-c2nnnn2-c2ccc(Cl)cc2)c(=O)c2ccccc21`: the half-maximal activity concentration (AC50) is 17.8 µM (active). As for `COc1ccccc1-c1cncnc1Nc1ccc(F)cc1`, the half-maximal activity concentration (AC50) was 5.01 µM (active).

As for `O=c1oc2cc(Oc3c([N+](=O)[O-])cc(C(F)(F)F)cc3[N+](=O)[O-])ccc2c2c1CCCC2`, the AC50 was 2.82 µM (active).

On to `COC(=O)C1CC1C(NC(=O)[C@H]1CCCCN1)c1ccccc1` (stereo partly specified), for which the AC50 result was “inactive”. Regarding `O=c1c(-c2cc(F)cc(F)c2)nc2cncnc2n1Cc1ccccc1Cl`, the half-maximal activity concentration (AC50) was 1.58 µM (active). Regarding `CSc1nc(O)c(Cc2ccccc2)c(=O)[nH]1`, the AC50 entry is “inactive”. For the compound `CC(C)CC1CC(=O)OC1(C)C(=O)CSc1nc2ccccc2s1` (stereo unspecified), the AC50 is 7.94 µM (active). Turning to `O=C(c1ccccc1-c1nc(-c2ccccc2)no1)N1CCOCC1`, the AC50 entry is “inactive”. As for `CC1(C)S[C@@H]2[C@H](NC(=O)[C@@H](NC(=O)N3CCNC3=O)c3ccccc3)C(=O)N2[C@H]1C(=O)O`, the AC50 entry was “inactive”. Consider `N[C@@H](Cc1nn[nH]n1)C(=O)O`, for which the activity, negative = inhibition was -17.6% [at 11.4 µM]. `CCn1c(C)nc2cc(C(=O)NNS(=O)(=O)c3ccccc3F)ccc21`: the AC50 result was “inactive”. On to `COC(=O)C1(CC(C)C)C=C2C(=C(c3ccccc3)C(=O)C2C)CN1` (stereo unspecified), for which the AC50 is 39.8 µM (active). For `O=C(CCc1nc2ccccc2c(=O)[nH]1)OCC(=O)N1CCN(S(=O)(=O)c2ccccc2)CC1`, the AC50 entry was “inactive”.

With `Cc1cc(=Nc2ccc3c(c2)c(N)cc(C)[n+]3C)nc(N)n1C`, the activity, negative = inhibition was 35.5% [at 11.4 µM].

On to `Cc1nnc(-c2cccc(Br)c2)c2cn(-c3ccc(Br)cc3)nc12`, for which the concentration at half-maximal activity (AC50) is 5.01 µM (active).

Consider `O=C(CCCC(=O)OCC(=O)c1ccc(Cl)cc1Cl)Nc1cc(C(F)(F)F)ccc1Cl`, for which the AC50 is 8.91 µM (active). In the case of `Cc1cc(NC(=O)CN2C(=O)NC(C)(c3ccc(OC(F)F)cc3)C2=O)no1` (stereo unspecified), the AC50 entry is “inactive”.

`O=C(c1ccc(COc2ccc(F)cc2)o1)n1cccn1`: the AC50 was 3.55 µM (active).

Regarding `OC[C@@H](O)[C@@H](O)[C@@H](O)[C@@H](O)c1nc2ccc(Cl)cc2[nH]1`, the activity, negative = inhibition is -0.441% [at 11.4 µM].

Consider `CN(C)c1ccc(-c2ccc3ncnc(N(C)C)c3c2)cc1`, for which the AC50 result is “inactive”. As for `CCN(CC)CC[n+]1ccc2c(C)c3[nH]c4ccc(O)cc4c3c(C)c2c1`, the activity, negative = inhibition was 42.4% [at 11.4 µM]. Regarding `COCCCNC(=O)C1CC(=O)N(CCc2ccc(OC)c(OC)c2)C1` (stereo unspecified), the AC50 result was “inactive”.
